# Test results taken from PubChem BioAssay (NCI).
# This is part of a sample that, as a whole, favours compounds with a hit. Of some 83,000 tested, about 20% had one in any assay.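 Activity criterion: percent growth below 10, measured after cells in 96-well plates were exposed to a single compound concentration for 48 hours.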 A number with no mark means an inactive call. The source made the active and inactive calls.
# System: HL-60(TB) leukemia
# Assay: NCI-60 one-dose screen, 48 h (100 = growth as untreated, 0 = no growth, -100 = all killed)
# Conditions: 10 µM unless noted
row,Structure (SMILES),growth
1,COCCNC(C)=O,107%
2,COc1ccc(-c2[nH]ncc2/C=C/c2cc(C(F)(F)F)[nH]c(=O)n2)cc1,92%
3,S=C(Sc1ccc(Cl)cc1)Sc1ccc(Cl)cc1,-63.7% (active)
4,N#Cc1c(-c2ccc(Cl)cc2)nc(N=Nc2c(O)[nH]c3ccc(Cl)cc23)nc1N1CCOCC1,104%
5,COc1ccc2nc3ccccc3c(NCc3ccccc3)c2c1,8.18% (active)
6,Cc1ccc(C)c2c1CCC2C(C)C (configuration not stated),108%
7,C/C(=C\CCc1ccsc1)CC/C=C(\C)CCCN1CCC(CO)CC1,-49.9% (active)
8,Cc1[nH]c(C(=O)Nc2nc3ccc(NC(=O)CCN)cc3s2)c(Cl)c1Cl,83.8%
9,COc1ccc(C(=O)Nn2c(NCC(=O)N3c4ccccc4Sc4ccccc43)nnc2-c2ccc(O)cc2)cc1,94.3%
10,CC(=O)Nc1ccc2c(c1)C(=O)c1cccc(C(=O)O)c1-2,97.2%
11,C[n+]1c2ccccc2c(Nc2ccc(NS(=O)(=O)CCCCN=C(N)N)cc2)c2ccc(N)cc21,16.7%
12,NC(=O)NC(=O)c1ccc(Cl)cc1,95%
13,CCNC(=S)N(Cc1ccccc1)Cc1ccccc1,96.2%
14,Nc1nccc(Nc2ccccc2)n1,105%
15,CCOc1cccc(NC2=C(Br)C(=O)C(C)=C(C)C2=O)c1,-12.5% (active)
16,COc1ccc(-c2c(N)n[nH]c2-c2cc3c(c(OC)c2OC)OCO3)cc1,63.1%
17,O=C(O)Cn1ccc2ccccc21,104%
18,O=S(=O)(Nc1cccc2cc(OS(=O)(=O)c3ccccc3)ccc12)c1ccccc1,41.4%
19,CC(=O)Nc1cc(C(c2ccccc2)c2ccccc2)cc(C(c2ccccc2)c2ccccc2)c1C,53.1%
20,COc1cc(Br)c(OC)cc1Br,109%
21,Cc1ccc2c(C)c3c(ccc4ccccc43)c[n+]2c1,94.4%

row,Structure (SMILES),growth
1,CCOC(=O)C(CCC1=NC(C)(C)CC(C)O1)C(=O)OCC (configuration not stated),56.4%
2,N#Cc1nc(C#N)c(Sc2ccccc2)c(Sc2ccccc2)c1Sc1ccccc1,-37.2% (active)
3,CCC(=O)Nc1ccc(-c2nc(-c3cccc(OC)c3)c(-c3ccnc(Br)c3)[nH]2)cc1,49.5%
4,COC(=O)CCC1=C(C)C(C)=N/C1=C\c1[nH]c(-c2ccc[nH]2)cc1OC,-21.8% (active)
5,COC(=O)[C@H](Cc1cn(C)cn1)NC(=O)[C@H](CC(=O)OCc1ccccc1)NC(=O)Nc1cc(C(F)(F)F)cc(C(F)(F)F)c1,-68.9% [100 µM] (active)
6,COc1cnc2c(c1)C(=O)c1c-2n(CCCN2CCN(C)CC2)c(=O)c2cc(Cl)ccc12,50.6%
7,C[C@@H]1CCCCCCCCC[C@H](O)C(=O)C[C@@H](SC[C@@H](O)C(=O)O)C(=O)O1,86.8%
8,COc1cc(NCCN(CC(C)C)CC(C)C)c2ncc(C)cc2c1,88.2%
9,CN(C)C(=O)Nc1nc2cc(Cl)c(Cl)cc2[nH]1,-29.9% (active)
10,Cc1cc(NCCCN(C)C)c2ccc3c(ccc4c(NCCCN(C)C)cc(C)nc43)c2n1,-60.2% (active)
11,Ic1cccs1,104%
12,O=c1c2sc3ncc(Cl)cc3c2nnn1-c1cccc(Cl)c1,91.8%
13,O=C1c2cccc3cccc(c23)C(=O)N1CC#Cc1ccc2c3c(cccc13)C(=O)N(CCN1CCNCC1)C2=O,93%
14,NC1(N2SC(S)=C3CCCC=C32)CCCCC1,89.6%
15,COc1cnc2c(c1)C(=O)c1c-2n(CCCNC2=NCCS2)c(=O)c2cc([N+](=O)[O-])ccc12,-58.7% (active)
16,O=C(Nc1cccc(-n2ccc3c(NC(=O)c4ccccc4)nccc32)c1)Nc1ccc(Cl)c(C(F)(F)F)c1,-22.8% (active)
17,Oc1ccc(-c2[nH]c3ccccc3c2-c2nc3ccccc3o2)cc1,80.8%
18,CC(=O)N(C)c1ccc(Nc2ccc(Nc3ccc(N(C)C(C)=O)cc3)c3c2C(=O)c2ccccc2C3=O)cc1,77%
19,C=CC(=O)Nc1cc2c(Nc3ccc(F)c(Cl)c3)ncnc2cc1OCCCN1CCOCC1,-26.7% (active)
20,CC(C(=O)n1cc(-c2ccccc2)c(-c2ccccc2)c1)c1ccccc1 (configuration not stated),106%
21,COc1cc(/C(Cl)=C/C=C/C(=O)c2c(C)[n+]([O-])c3ccc(Cl)cc3[n+]2[O-])cc(OC)c1OC,11.9%

row,Structure (SMILES),growth
1,COc1ccc(/C=C2/C(=O)Nc3cc(Cl)c(-c4csc(N)n4)cc32)cc1,8.08% (active)
2,C=CCn1c(SCC(=O)Nc2ccc(/C(C)=N\O)cc2)nnc1-c1cc(-c2ccc(OC)cc2)nc2ccccc12,-39.2% (active)
3,CC(C)C1=NOC(=O)C1=Cc1cn(-c2ccccc2)nc1-c1ccc(Cl)cc1,-44.5% (active)
4,O=C(CNc1nnc(-c2ccc(Cl)cc2)o1)Nc1ccc(-c2nc3ccccc3s2)cc1,93.7%
5,CC(=O)Nc1cc(F)cc(C(F)(F)F)c1Cl,100%
6,Nc1c(Cl)cc(N=Nc2ccccc2)cc1Cl,97.4%
7,Nc1c(C(=O)Nc2ccccn2)sc2nc3c(cc12)CCCC3,5.35% (active)
8,O=C1CSC(c2c(F)cccc2Cl)N1NC(=O)C(O)(c1ccccc1)c1ccccc1 (configuration not stated),98.3%
9,CC(C)(C)n1cc(-c2ccnc(NCCNS(=O)(=O)c3ccc(O)cc3)c2)c(-c2cccc(O)c2)n1,101%
10,CCCCCCCCCCCCCCCCCCn1cc(COc2ccc(C=O)cc2)nn1,86.7%
11,Cc1ccc([N+](=O)[O-])cc1Br,80.6%
12,O=c1[nH]c(SCc2ccccc2)nc2nc(Nc3ccc(NC(=S)Nc4ccccc4)cc3)nc(-c3ccc(O)cc3O)c12,117%
13,O=C(Nc1ccc2c(O)cc(S(=O)(=O)O)cc2c1)c1ccc([N+](=O)[O-])cc1,75.3%
14,O=C(Nc1ccc(N2CCNCC2)cn1)c1[nH]ncc1Nc1ncnc2sccc12,76.7%
15,COc1ccc(-c2nc([C@@H](C)Sc3nc(N)cc(N)n3)c(C)s2)cc1OCCN1CCOCC1,105%
16,COc1ccc(NC(=O)c2ccc(Nc3ncnc4c3cnn4-c3cccc(F)c3)cc2)cc1,94.9%
17,Cc1ccccc1OCC(O)COc1ccccc1C,128%
18,CC(O)C(N)=O (configuration not stated),117%
19,COc1ccncc1S(=O)(=O)NC(=O)Nc1ccc(Cl)c(Cl)c1,84.8%
20,Cc1ccc2nc3nc4ccc[nH]c4cc3c2c1,124%
21,COc1cc(NC(=O)CSc2nc3ccc(Cl)cc3c(=O)n2-c2ccc(F)cc2)cc(OC)c1OC,106%

row,Structure (SMILES),growth
1,C=C(c1ccc(C(=O)O)c(F)c1)c1cc2c(cc1C)C(C)(C)C=CC2(C)C,86.3%
2,CCOC(=O)/C(=C/c1ccccc1)C(=O)c1ccccc1,34.5%
3,O=C1/C(=C/c2cccc(Br)c2)COc2ccc(O)c(O)c21,-15.3% (active)
4,Cc1cc(=O)c2c(C)ccc(C)c2[nH]1,96.7%
5,O=C1c2c(O)cc(O)cc2OC(c2ccc(O)c(O)c2)C1O (configuration not stated),110%
6,C=C(C)[C@@H]1CC[C@]2(C(=O)NC3CCCCC3)CC[C@]3(C)[C@H](CC[C@@H]4[C@@]5(C)CCC(=O)C(C)(C)[C@@H]5CC[C@]43C)[C@@H]12,76.6%
7,COc1cc2nc3cc([N+](=O)[O-])ccc3c(NCCNCC(C)O)c2cc1OC (configuration not stated),-16.8% (active)
8,CN(CCCCCCCCNc1ccnc2ccccc12)Cc1ccc(-c2ccc(-c3ccc(C#N)cc3)s2)cc1,-58.4% (active)
9,COc1ccc(/C=C(\C#N)c2cc3ccccc3[nH]2)cc1,14.8%
10,O=C(NCCN1CCOCC1)OCc1nc2nc(Cl)nc(N3CCOCC3)c2[nH]1,-54% (active)
11,COc1cc2c(cc1-c1c(C)noc1C)ncc1nc(C3CCCC3)n([C@H](C)COC(F)F)c12,27.8%
12,Nc1c(C(=O)O)cc(Cl)cc1[N+](=O)[O-],73.7%
13,CC1CC(C)/C(=N/NC(N)=O)C(C(O)CC2CCC(=O)NC2=O)C1 (configuration not stated),40.1%
14,C=C1C(=O)O[C@@H]2[C@H]3[C@H](COC(C)=O)[C@@H](OC(C)=O)C[C@H]3C(=C)[C@@H](O)C[C@@H]12,78.9%
15,O=C1C=CC(=O)N1c1ccccc1N1C(=O)C=CC1=O,31.7%
16,CCN(CC)CCCNc1nccc2ccc(Cl)cc12,99.4%
17,COCc1nc(NS(=O)(=O)c2ccc(N)cc2)nc(C)c1Br,114%
18,CCN1CCN(c2nc(NNC(=O)Cc3ccccc3)nc(N3CCN(C(c4ccccc4)c4ccccc4)CC3)n2)CC1,-53.9% (active)
19,O=C1/C(=C/c2cccc(F)c2)CN(C(=O)C(Cl)Cl)C/C1=C\c1cccc(F)c1,-41.6% (active)
